The results in this text go back to PubChem BioAssay (NCATS).

“And” between values parts separate entries of the source, which are not always exact repeats. Equal entries are not always repeated. Records with an inconclusive call do not appear. Unmarked numbers belong to inactive results. The source made the active and inactive calls. Calls come from the whole dose curve; as a rule, active = well fitted inhibition curve with a large enough effect; inconclusive = small, poorly fitted or top-dose-only effect; inactive = flat fitted curve, though single readings scatter.

The test system of assay [1] is CRL-7250. The assay can be described thus: Cytotoxic Profiling of Annotated Libraries Using Quantitative High-Throughput Screening (AID 1296008). Note: potency is the fitted concentration of half-maximal effect. As to conditions: Five cell lines viability, CellTiter-Glo ATP luminescence, 48-72 h; max response: active compounds read low. Put shortly:
(§1)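 Cytotoxicity was measured as CellTiter-Glo ATP luminescence, read after 10 min at room temperature. Compound treatment of the cells lasted 48 or 72 hr at 37 degrees Celsius in a qHTS format.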
In general terms: Cellular ATP, detected with luciferase, serves as a proxy for viable cell number.

The subject of assay [2] is HEK293. The assay is described as above. The conditions noted are these: Five cell lines viability, CellTiter-Glo ATP luminescence, 48-72 h; max response: active compounds read low. A digest of the protocol:
as §1

For assay [3], the system named is HaCat. The assay is described as above. As to conditions: Five cell lines viability, CellTiter-Glo ATP luminescence, 48-72 h; max response: active compounds read low. A digest of the protocol: as §1
For assay [4], the system named is KB-3-1. Described as above. The conditions noted are these: Five cell lines viability, CellTiter-Glo ATP luminescence, 48-72 h; max response: active compounds read low. Put shortly: as §1
In assay [5] the test system is NIH3T3. The description is as above. As to conditions: Five cell lines viability, CellTiter-Glo ATP luminescence, 48-72 h; max response: active compounds read low. A digest of the protocol:
as §1

Assay [6] has as its system HACAT. The experiment in a line: qHTS assay to identify novel small-molecules to repurpose for Merkel cell carcinoma treatment (AID 1296009). As to conditions: MCC and control cell lines, CellTiter-Glo viability, 72 h; series mostly up to 44.8 µM. A digest of the protocol:
(§2)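 After compound transfer in DMSO, plates were kept 72 hr at 37 degree celsius. Luminescent ATP signal from CellTiter-Glo served as viability measure, normalized against DMSO and no-cell controls.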
Background: qHTS replaces the single test concentration by a dilution series.

For assay [7], the system named is MCC-13. Described as above. As to conditions: MCC and control cell lines, CellTiter-Glo viability, 72 h; series mostly up to 46 µM. A digest of the protocol:
as §2

For assay [8], the system named is MCC-26. Described as above. The conditions noted are these: MCC and control cell lines, CellTiter-Glo viability, 72 h; series mostly up to 46 µM. A digest of the protocol: as §2
Assay [9] concerns HEK293T. The description is as above. As to conditions: MCC and control cell lines, CellTiter-Glo viability, 72 h; at 44.8 µM (top of the series) unless noted. Put shortly: as §2
% is set by controls: 0 for no effect and ±100 for the full control effect.
Note: nearly all actives have a fitted effect of over 60% in size.

Consider `CN(C)CC=CC(=O)Nc1cc2c(Nc3ccc(F)c(Cl)c3)ncnc2cc1O[C@H]1CCOC1`, for which the Potency was 3.32 µM (active) in assay [1], 1.32 µM (active) in [2], 4.18 µM (active) in assay [4] and 3.72 µM (active) in assay [5]. For the same compound, in [3], the max response is -151%.

Regarding `COc1cc(C(C)C)c2c(c1)S(=O)(=O)N(COc1cc(=O)n3cccc(OCCN4CCCCC4)c3n1)C2=O`, the max response is -9.13% in assay [1] and -21.7% in assay [2]. Besides, the outcome in assay [3], in assay [4] and in [5] was inactive. Also, the Potency result in assay [6], in assay [7] and in [8] was “inactive” throughout.

For the compound `Cn1c(=O)n(-c2ccc(C(C)(C)C#N)cc2)c2c3cc(-c4cnc5ccccc5c4)ccc3ncc21`, the Potency in [1] was 259 nM (active) and 235 nM (active); in assay [2], 326 nM (active) and 26.4 nM (active); in [4], 731 nM (active) and 16.6 nM (active); in assay [5] it was 580 nM (active) and 46.9 nM (active). In addition, in assay [3], the compound was called inactive. For the same compound, the Potency result in assay [6] was “inactive”.

With `CC(C)(C)c1cc(NC(=O)Nc2ccc(-c3cn4c(n3)sc3cc(OCCN5CCOCC5)ccc34)cc2)no1`, the max response in assay [1] was -10.2% and -19.2%; in assay [4] it was 4.76% and -14.7%; in assay [5], -25.4%. Besides, the Potency in assay [2] was 1.18 µM (active) and 5.8 µM (active). Also, the call in assay [3] and in [5] was inactive. Moreover, the Potency result in [6], in assay [7] and in assay [8] was “inactive” in each case.

With `COc1ccc(CC2SC(=O)NC2=O)cc1C(=O)NCc1ccc(C(F)(F)F)cc1` (stereo not given), in assay [1], the Potency is 11.8 µM (active). The max response is -1.55% in [2], -9.05% in [4] and 2.55% in [5]. Besides, in assay [3], the compound was classed as inactive. The Potency entry in [6], in assay [7] and in [8] was “inactive” each time.

As to `O=C(Nc1ncc(-c2cc(C(F)F)nn2-c2c(Cl)cccc2Cl)s1)C1CC1`, the Potency in assay [1] was 1.48 µM (active) and 3.66 µM (active); in assay [2], 1.05 µM (active); in assay [4] it was 590 nM (active) and 820 nM (active); in [5], 1.18 µM (active) and 1.46 µM (active). In addition, the max response in assay [3] is -7.36% and -20.3%.

With `O=C(O)[C@H](Cc1c[nH]c2ccccc12)N1C(=O)c2ccccc2C1=O`, the result in [1], in [2] and in assay [3] was inactive. For the same compound, the max response in assay [4] was 3.99%; in assay [5], 4.64%. Besides, the Potency result in assay [6], in assay [7] and in assay [8] was “inactive” each time. Further, the outcome in [9] was “inactive [at 92 µM]”.

As to `CC(C)(C)c1cc(C(C)(C)C)c(NC(=O)c2c[nH]c3ccccc3c2=O)cc1O`, the result in [1], in [2], in assay [3], in assay [5] and in [9] was inactive. Further, the max response in assay [4] is -1.43%. For the same compound, the Potency entry in assay [6], in assay [7] and in [8] was “inactive” throughout.

With `Cc1ccc(C(N)=O)cc1Nc1nccc(-c2cn(C(C)C)c3cnccc23)n1`, the Potency was 11.6 µM (active) in assay [1]; 6.51 µM (active) in [2]; 23.5 µM (active) in assay [3]; 5.8 µM (active) in assay [4]; 10.5 µM (active) in assay [5].

Turning to `N#Cc1c(O)c2c(-c3ccc(-c4ccccc4O)cc3)csc2[nH]c1=O`, the max response in assay [1] was -0.58% and 1.34%; in assay [2] it was 3.13% and -14.8%; in [5], -1.37%. The outcome in assay [3], in assay [4] and in assay [5] was inactive. Besides, the Potency entry in assay [6] and in assay [7] was “inactive” each time.

`O=C(NCCS(=O)(=O)c1ccc(C(F)(F)F)cn1)c1ccc(Cl)cc1`: the max response in assay [1] was 2.65%; in assay [2], -5.18%; in [5], 1.91%. The call in assay [3] and in assay [4] was inactive. For the same compound, the Potency entry in [6], in [7] and in [8] was “inactive” throughout.

For `OCCCNc1cc(-c2ccnc(Nc3cccc(Cl)c3)n2)ccn1`, the Potency in [1] was 46.9 nM (active) and 146 nM (active); in assay [2], 209 nM (active) and 231 nM (active); in assay [3], 105 nM (active) and 820 nM (active); in [4], 118 nM (active) and 206 nM (active); in assay [5] it was 166 nM (active) and 580 nM (active).

As to `Cc1cc(Nc2nc(N[C@@H](C)c3ccc(F)cc3)c(C#N)cc2F)n[nH]1`, the Potency in assay [1] was 16.6 µM (active) and 7.31 µM (active); in assay [2], 2.64 µM (active) and 1.3 µM (active); in [3] it was 2.59 µM (active); in [4] it was 1.05 µM (active) and 731 nM (active); in [5] it was 3.72 µM (active) and 4.11 µM (active).

Regarding `COc1cc(=C2C=c3ccccc3=N2)[nH]c1=Cc1[nH]c(C)cc1C`, the Potency in assay [1] is 11.8 µM (active); in [2], 8.33 µM (active); in assay [3], 20.9 µM (active); in assay [4] it was 3.72 µM (active); in assay [5], 18.7 µM (active).
